Sampled rows, rich in hits. Any-hit rate of the full collection: about 2.8%.
CDK5 inh: inhibitors of human CDK5/p35 kinase, primary screen, biochemical, single concentration. Cyclin-dependent kinase 5 (Homo sapiens) + Cyclin-dependent kinase 5 activator 1 (Homo …. Recombinant CDK5/p35, ADP-Glo luminescence, 60 min. inhibition, % at 10 µM. 330,000 tested, 0.01% active. AID 488839, 2010;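 active = highest replicate inhibition of at least 50% and at least 75% of replicates reaching 50%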;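 note: plate controls were DMSO neutral control for no effect and GW8510 at 10 µM for full effect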
dFosB activator: activators of delta FosB homodimer, primary screen, biochemical, fluorescence polarization, TAMRA-CDK5 oligo, single point; Protein FosB (Mus musculus), P13346; purified delta FosB; percent of positive-control signal above neutral wells; activation, % at 25 µM; 340,000 tested, 0.99% active; AID 493131, 2011;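 active = mean activation above about 17%, with every replicate also reaching it, limit read from the data, passing the limit was not always enough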
SIRT5 inh: SIRT5 desuccinylase inhibitors, primary screen, biochemical, fluorescence imaging, single point, set 5 | Purified SirT5, succinyl-peptide AMC, trypsin-coupled fluorescence | 330,000 tested, 1.1% active | inhibition, % at 15 µM | NAD-dependent protein deacylase sirtuin-5, mitochondrial (Homo sapiens), Q9NXA8; in the data active = inhibition above about 15%
Target sequence (Q9NXA8 whole entry, looked up): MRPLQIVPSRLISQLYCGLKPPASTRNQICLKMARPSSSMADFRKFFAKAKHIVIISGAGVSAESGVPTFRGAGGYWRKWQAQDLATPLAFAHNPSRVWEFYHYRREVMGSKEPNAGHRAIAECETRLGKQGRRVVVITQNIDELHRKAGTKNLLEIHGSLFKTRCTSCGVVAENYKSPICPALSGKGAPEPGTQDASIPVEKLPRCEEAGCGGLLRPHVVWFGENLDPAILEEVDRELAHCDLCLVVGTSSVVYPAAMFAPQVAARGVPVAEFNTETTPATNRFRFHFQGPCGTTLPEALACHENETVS
PvdQ acylase: P. aeruginosa PvdQ acylase inhibitors, primary screen, biochemical, fluorescence, plate reader and imaging, single point; AID 488965, 2010; purified PvdQ acylase; 340,000 tested, 0.063% active; inhibition, % at 10 µM; in the data active = inhibition above about 30%, passing the limit was not always enough;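 note: 0% = vehicle neutral wells and 100% = reference inhibitor wells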
PglD DTNB: C. jejuni PglD acetyltransferase inhibitors, primary screen, biochemical, DTNB colorimetric, single point. UDP-N-acetylbacillosamine N-acetyltransferase PglD (Campylobacter jejuni). purified PglD enzyme, DTNB colorimetric CoA detection. inhibition, % at 12.5 µM. 360,000 tested, 0.098% active. AID 602405, 2012; in the data active = inhibition above about 16%, passing the limit was not always enough
FGF22 binding: binders of human FGF22 protein, primary screen, FGF22 synaptogenesis inhibitor project, biophysical, thermal shift, single point. Fibroblast growth factor 22 (Homo sapiens), Q9HCT0. recombinant FGF22 thermal shift, SYPRO orange fluorescence; percent of sucrose octasulfate shift, DMSO zero. activity (Tm shift, normalised), % at 9.99 µM. 340,000 tested, 1.5% active;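 active = mean Tm shift, scaled 0 neutral to 100 positive control, at about 1.3% or above, every replicate too, limit read from the data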
* marks the source's active call; other numbers are inactive results; nt = no result shown; ! = not active in a repeat.

SMILES	CDK5 inh	dFosB activator	SIRT5 inh	PvdQ acylase	PglD DTNB	FGF22 binding
C/C(=N\NC(=O)CN(c1ccc(Oc2ccccc2)cc1)S(C)(=O)=O)C(C)(C)C	0	-14	-4	-1	nt	44*
Cc1c(C(=O)N2CCCCCC2)oc2ccccc12	1	0	nt	-3	5	nt
O=C(Nc1nnc(COc2ccc(F)cc2)s1)Nc1ccccc1F	nt	nt	1	nt	0	0
Cc1nc2nc(-c3ccccc3)cn2nc1C	7	-3	22*	7	-3	0
O=C(C[C@H]1CC[C@@H]2[C@H](COC[C@@H](O)CN2CCC(F)(F)F)O1)NCc1ccc2c(c1)OCO2	nt	nt	3	nt	-1	0
C[C@H](CO)N1C[C@H](C)[C@@H](CN(C)S(=O)(=O)c2cn(C)cn2)Oc2ccc(NC(=O)Cn3cnnn3)cc2C1=O	0	0	8	-12	1	44*!
CN(C)S(=O)(=O)c1cc(C(=O)NCc2ccccc2)c(Cl)cc1Cl	-2	2	-1	3	-6	43*
CCc1cc(CNC(=O)CCc2nnc(CCCc3ccccc3)o2)on1	-1	3	20*	-4	0	0
O=C(C[C@H]1C=C[C@@H](NC(=O)CN2CCOCC2)[C@@H](CO)O1)NC1CCCCC1	nt	nt	-1	nt	2	0
C[C@H]1CCCCO[C@@H](CN(C)CC2CCCCC2)[C@@H](C)CN([C@@H](C)CO)C(=O)c2cc(NC(=O)CCC(F)(F)F)ccc2O1	nt	nt	nt	nt	0	0
COc1ccc(OC)c(Nc2nc(NCc3ccco3)c3ccccc3n2)c1	1	53*	-1	-9	-1	0
Cc1ccc(S(=O)(=O)N[C@H]2CC[C@H](CCNC(=O)c3ccc4c(c3)OCO4)O[C@H]2CO)cc1	nt	nt	103*	nt	2	0
COc1ccc(C(=O)Cc2ccc(OC)c(OC)c2)cc1	0	1	nt	-14	3	nt
C[C@H](CO)N1C[C@H](C)[C@H](CN(C)C(=O)NC2CCCC2)Oc2cc(/C=C/c3ccccc3)ccc2S1(=O)=O	nt	nt	16*	nt	-2	0
CCCCn1c(N)c(N(CCOC)C(=O)c2c(CC)noc2C)c(=O)[nH]c1=O	-5	0	20*	-24	2	0
CCCNC(=O)N1[C@@H](CO)[C@H](c2ccc(C3=CCCC3)cc2)[C@@H]1CNC(C)=O	nt	nt	nt	nt	-3	nt
Cc1ccc2c(c1)C1CN(C)CCC1N2C(=O)COc1ccc(N(C)S(=O)(=O)c2cccs2)cc1 (stereo not drawn)	1	-15	-2	-6	nt	0
CCC(=O)N1CC2(C1)[C@@H](c1ccc(-c3ccc(F)cc3)cc1)[C@@H](CO)N2S(C)(=O)=O	nt	nt	-1	nt	nt	0
C[C@@H]1CN([C@@H](C)CO)C(=O)Cc2cc(NC(=O)Nc3ccccc3)ccc2O[C@H]1CN(C)S(=O)(=O)c1ccc(F)cc1	nt	nt	18*	nt	2	0
N=c1c2c(n(Cc3ccc(Br)cc3)c3c1CCC3)CCCC2	0	-5	-4	8	nt	43*
COc1ccc2sc(N(CCCN(C)C)C(=O)c3ccc(S(=O)(=O)N4CCCC4)cc3)nc2c1	0	-8	-4	9	2	0
CC(C)c1csc(CN2CCC(C(=O)Nc3cccc(-c4ccco4)c3)CC2)n1	nt	nt	nt	nt	nt	44*
COc1ccc(NC(=O)N(C)C[C@H]2Oc3c(NC(=O)C4CCOCC4)cccc3C(=O)N([C@@H](C)CO)C[C@@H]2C)cc1	nt	nt	3	nt	3	0
COc1ccc(CCn2nnc3ccccc3c2=O)cc1OC	nt	nt	nt	nt	-1	43*

Screens from PubChem BioAssay.
